Results from PubChem BioAssay (NCATS).
Records with an inconclusive call do not appear. The source made the active and inactive calls. Unless noted, the call rests on the fitted dose curve; in most records, active means well fitted curve in the direction sought with a large enough effect; inconclusive means small, poorly fitted or top-dose-only effect, or another doubt; inactive means no such curve, though single readings can be large; an effect the other way counts as inactive or inconclusive.

Legend:
[1] = Primary redox qHTS assay for identification of artifact compounds. (AID 1845223);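 further: 0% = DMSO and 100% = reference compound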
Method in brief: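 Amplex Red (25 uM) and HRP (250 mU/mL) in HBSS, with compounds for 15 min, then 250 uM DTT for 30 min, room temperature, dark. Fluorescence 525/598 nm read; normalized to DMSO and 10 uM DA3003; Hill fit.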

[2] = qHTS profiling for inhibitors of Plasmodium falciparum proliferation (AID 504749); further: nearly all actives have a fitted effect of over 60% in size; further: potency means the concentration at half of the fitted maximal effect;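 on activity, negative = inhibition: 0% = DMSO vehicle and full inhibition = artemisinin control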; conditions: P. falciparum in erythrocytes, SYBR Green DNA, 72 h
Method in brief: (§1)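 Infected RBCs, 0.3% parasitemia/2.5% Hct final; cpd 72 h, 37 C, 5% CO2; lysis buffer with saponin/triton/SYBR Green I, o/n RT dark; FI 485/535; norm. to artemisinin (0.29 uM) and DMSO.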

3D7 = assay: as above; conditions: P. falciparum in erythrocytes, SYBR Green DNA, 72 h; series mostly up to 28.7 µM
Method in brief: as §1

7G8 = assay: as above; conditions: P. falciparum in erythrocytes, SYBR Green DNA, 72 h; series mostly up to 28.7 µM
Method in brief: as §1

AA1029 = assay: as above; conditions: P. falciparum in erythrocytes, SYBR Green DNA, 72 h; series mostly up to 28.7 µM
Method in brief: as §1

AS120 = assay: as above; conditions: P. falciparum in erythrocytes, SYBR Green DNA, 72 h; series mostly up to 28.7 µM
Method in brief: as §1

ATS189 = assay: as above; conditions: P. falciparum in erythrocytes, SYBR Green DNA, 72 h; series mostly up to 28.7 µM
Method in brief: as §1

ATS95 = assay: as above; conditions: P. falciparum in erythrocytes, SYBR Green DNA, 72 h; series mostly up to 28.7 µM
Method in brief: as §1

[3] = molecular target: Cytochrome P450 3A4 (Homo sapiens) (UniProt P08684); assay: qHTS for inhibitors of CYP3A4 against the NCATS DSHEA and TCM libraries (AID 1919971);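 further: on the % scale 0 is the no-effect control and ±100 the full control effect; inhibition lowers luminescence from luciferin made by CYP3A4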
Method in brief: (§2)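 Luminescent P450-Glo format: compounds preincubated 15 min with enzyme and luciferin substrate, reaction run 30-45 min after NADPH regeneration solution. Intraplate controls: ketoconazole for CYP3A4 and CYP2C19, sulfaphenazole for CYP2C9.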

[4] = molecular target: Cytochrome P450 2D6 (Homo sapiens) (UniProt P10635); assay: qHTS for inhibitors of CYP2D6 against the NCATS DSHEA and TCM libraries (AID 1919972); further: on the % scale 0 is the no-effect control and ±100 the full control effect
Method in brief: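 Luminescent P450-Glo read-out of CYP2D6 turnover of a luciferin substrate after NADPH-driven reaction of 30-45 min at room temperature. Compounds were first preincubated 15 min with enzyme at titrated concentrations; quinidine was the intraplate control.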

[5] = molecular target: Cytochrome P450 2C9 (Homo sapiens) (UniProt P11712); assay: qHTS for inhibitors of CYP2C9 against the NCATS DSHEA and TCM libraries (AID 1919973);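 further: luminogenic pro-luciferin CYP2C9 substrate turned into luciferin with NADPH regeneration; on the % scale 0 is the no-effect control and ±100 the full control effect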
Method in brief: as §2

[6] = molecular target: Cytochrome P450 2C19 (Homo sapiens) (UniProt P33261); assay: qHTS for inhibitors of CYP2C19 against the NCATS DSHEA and TCM libraries (AID 1919974);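 further: luminescence from luciferin released by CYP2C19 oxidation of a pro-luciferin substrate; potency means the concentration at half of the fitted maximal effect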
Method in brief: as §2

[7] = KB-3-1 P-gp reporter qHTS against the NCATS DSHEA and TCM libraries (AID 1919975); further: 0% is about no effect
Method in brief: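 CellTiter-Glo luminescence viability readout; KB-3-1 parental cells, 500/well, attached ~4 h, then compound for ~72 h, 37C, 5% CO2. Bortezomib intraplate control.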

[8] = qHTS Counterscreen for compound interference against the NCATS DSHEA and TCM libraries (AID 1919978); conditions: firefly luciferase detection reagent interference, luminescence;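 further: compounds preincubated with 1 µM D-luciferin or buffer before detection reagent; % of control where 0% means no effect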
Method in brief: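 Luminescence counterscreen for detection-kit interference: compounds at 19.5 nM–39.8 uM final, 15 min RT with 1 uM D-luciferin or buffer only; detection reagent added, 30 min RT, then read.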

[9] = Dual reporter qHTS for agonist of Pregnane X Receptor (hPXR) against the NCATS DSHEA and TCM libraries: Fluorescence readout (AID 1920058); further: 0% is about no effect
Method in brief: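 hPXR-Luc HepG2 cells, 2000/well in charcoal-stripped serum, attached 5 h, dosed for ~24 h at 37 °C. Fluorescence read is CellTiter-Fluor viability (Ex/Em 405/540 nm); rifampicin positive, tetraoctyl ammonium bromide (92 µM) cytotoxicity controls.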

[10] = molecular target: Nuclear receptor subfamily 1 group I member 2 (Homo sapiens) (UniProt O75469); assay: Dual reporter qHTS for agonist of Pregnane X Receptor (hPXR) against the NCATS DSHEA and TCM libraries: Luminescence readout (AID 1920059); further: 0% is about no effect
Method in brief: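 Luminescent PXR reporter read (ONE-Glo) after a CellTiter-Fluor viability read, following 24 h, 37C treatment of HepG2 cells stably carrying hPXR-Luc.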

[11] = Dual reporter qHTS for antagonist of Pregnane X Receptor (hPXR) against the NCATS DSHEA and TCM libraries: Fluorescence Readout (AID 1920061); further: 0% is about no effect
Method in brief: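 hPXR-Luc HepG2 cells exposed 24 h at 37 C to compounds with 2 uM rifampicin in antagonist mode; luciferase luminescence measured by ONE-Glo, with CellTiter-Fluor viability read beforehand.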

[12] = qHTS drug screen for cell cycle checkpoint inhibitors in PARPi-resistant BRCA-mutant ovarian cancer cell lines. (AID 1963452; calls by dose curve; further: potency means the concentration at half of the fitted maximal effect); conditions: PEO1/OlaR viability, CellTiter-Glo luminescence, 96 h; for Z-AUC: stronger effect = lower value
Method in brief: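 PEO1, PEO4 and PEO1/OlaR ovarian cancer cells, 600 per well, exposed 96 h at 37C to a dilution series. Viability read by CellTiter-Glo luminescence, normalized to DMSO and empty wells; activity summarized as Z-AUC.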

[13] = at 28.7 µM (top of the series), parasite line A
[14] = at 28.7 µM (top of the series), parasite line B
[15] = measured here: PEO1 parental Z-AUC
[16] = at 12.8 µM (top of the series), parasite line A
[17] = at 12.8 µM (top of the series), parasite line B

Chain of Cytochrome P450 3A4 (Homo sapiens) (P08684 whole entry, looked up): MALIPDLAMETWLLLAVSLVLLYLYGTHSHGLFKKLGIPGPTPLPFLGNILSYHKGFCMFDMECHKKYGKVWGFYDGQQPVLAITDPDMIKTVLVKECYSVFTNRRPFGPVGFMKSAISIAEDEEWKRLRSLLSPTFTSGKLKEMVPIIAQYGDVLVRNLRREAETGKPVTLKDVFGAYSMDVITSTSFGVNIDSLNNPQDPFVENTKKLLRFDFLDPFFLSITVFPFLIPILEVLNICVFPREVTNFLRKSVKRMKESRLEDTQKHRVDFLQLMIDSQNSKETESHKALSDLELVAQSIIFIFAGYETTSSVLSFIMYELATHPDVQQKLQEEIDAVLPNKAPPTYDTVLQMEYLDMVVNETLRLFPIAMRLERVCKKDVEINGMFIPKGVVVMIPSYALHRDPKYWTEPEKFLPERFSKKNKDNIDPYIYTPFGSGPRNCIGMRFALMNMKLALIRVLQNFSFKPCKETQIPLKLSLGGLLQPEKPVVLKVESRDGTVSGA
Chain of Nuclear receptor subfamily 1 group I member 2 (Homo sapiens) (O75469 whole entry, looked up): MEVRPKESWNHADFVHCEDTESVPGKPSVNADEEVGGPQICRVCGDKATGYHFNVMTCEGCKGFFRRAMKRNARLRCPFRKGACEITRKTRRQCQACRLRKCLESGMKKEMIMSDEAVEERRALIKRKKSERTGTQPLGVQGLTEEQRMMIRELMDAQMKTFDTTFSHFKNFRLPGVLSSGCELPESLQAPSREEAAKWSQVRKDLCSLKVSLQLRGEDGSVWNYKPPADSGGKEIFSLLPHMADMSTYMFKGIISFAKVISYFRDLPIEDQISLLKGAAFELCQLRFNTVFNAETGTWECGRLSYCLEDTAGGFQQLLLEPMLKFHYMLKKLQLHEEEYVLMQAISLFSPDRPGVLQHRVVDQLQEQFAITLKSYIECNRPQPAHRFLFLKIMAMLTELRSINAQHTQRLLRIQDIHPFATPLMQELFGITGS
Chain of Cytochrome P450 2C9 (Homo sapiens) (P11712 whole entry, looked up): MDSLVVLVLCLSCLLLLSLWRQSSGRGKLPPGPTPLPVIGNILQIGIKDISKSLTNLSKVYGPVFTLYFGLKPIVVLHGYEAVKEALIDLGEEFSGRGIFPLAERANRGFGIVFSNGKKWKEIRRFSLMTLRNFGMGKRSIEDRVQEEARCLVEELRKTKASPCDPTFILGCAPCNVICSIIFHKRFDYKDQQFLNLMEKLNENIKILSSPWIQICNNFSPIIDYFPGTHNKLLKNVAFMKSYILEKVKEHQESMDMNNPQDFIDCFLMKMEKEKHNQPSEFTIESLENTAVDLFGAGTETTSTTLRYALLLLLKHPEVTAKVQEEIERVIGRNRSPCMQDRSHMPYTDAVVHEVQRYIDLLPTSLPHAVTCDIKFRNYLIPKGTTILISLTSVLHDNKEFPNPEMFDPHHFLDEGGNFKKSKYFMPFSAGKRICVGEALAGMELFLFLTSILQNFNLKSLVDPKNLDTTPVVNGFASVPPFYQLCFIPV
Chain of Cytochrome P450 2C19 (Homo sapiens) (P33261 whole entry, looked up): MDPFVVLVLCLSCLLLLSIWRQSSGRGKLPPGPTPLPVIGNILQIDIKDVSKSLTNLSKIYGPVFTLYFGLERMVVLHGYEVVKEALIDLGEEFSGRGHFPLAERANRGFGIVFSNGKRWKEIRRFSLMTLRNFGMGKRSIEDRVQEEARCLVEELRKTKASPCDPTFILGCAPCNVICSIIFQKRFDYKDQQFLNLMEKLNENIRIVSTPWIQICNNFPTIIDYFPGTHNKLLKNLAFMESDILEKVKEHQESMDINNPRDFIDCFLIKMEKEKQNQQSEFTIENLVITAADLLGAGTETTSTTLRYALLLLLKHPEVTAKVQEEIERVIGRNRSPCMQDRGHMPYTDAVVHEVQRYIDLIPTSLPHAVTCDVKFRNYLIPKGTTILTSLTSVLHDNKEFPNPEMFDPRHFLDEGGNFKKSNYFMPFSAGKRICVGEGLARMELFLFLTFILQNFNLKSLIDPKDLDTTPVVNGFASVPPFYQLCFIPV
Chain of Cytochrome P450 2D6 (Homo sapiens) (P10635 whole entry, looked up): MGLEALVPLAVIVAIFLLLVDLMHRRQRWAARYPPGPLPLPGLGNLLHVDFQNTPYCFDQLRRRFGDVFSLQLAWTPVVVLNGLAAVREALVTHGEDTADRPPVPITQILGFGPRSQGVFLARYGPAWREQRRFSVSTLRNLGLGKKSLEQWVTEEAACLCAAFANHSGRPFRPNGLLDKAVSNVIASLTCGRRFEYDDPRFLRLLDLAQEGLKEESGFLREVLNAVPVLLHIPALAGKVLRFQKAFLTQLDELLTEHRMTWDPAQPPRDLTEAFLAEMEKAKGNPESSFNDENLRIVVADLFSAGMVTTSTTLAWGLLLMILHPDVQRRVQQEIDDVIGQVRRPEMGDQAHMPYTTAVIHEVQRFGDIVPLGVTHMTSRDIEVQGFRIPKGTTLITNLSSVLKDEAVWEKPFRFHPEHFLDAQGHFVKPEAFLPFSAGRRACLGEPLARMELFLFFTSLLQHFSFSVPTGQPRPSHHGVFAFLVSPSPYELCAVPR

NC(=NCCCCCCN=C(N)/N=C(\N)Nc1ccc(Cl)cc1)/N=C(\N)Nc1ccc(Cl)cc1
active: Potency ([2]; parasite line A) 3.16 µM | Potency ([2]; parasite line B) 3.98 µM | Potency (3D7) 1.41 µM | Potency (7G8) 0.251 µM | Potency (AA1029) 1 µM | Potency (AS120) 1.26 µM | Potency (ATS189) 1.78 µM | Potency (ATS95) 2 µM
inactive: outcome [1]

Cc1ccccc1C(=O)Nc1ccc(C(=O)N2CCCC(N(C)C)c3ccccc32)cc1 (configuration not stated)
inactive: outcome [1]

CN1C(CCl)Nc2cc(Cl)c(S(N)(=O)=O)cc2S1(=O)=O (configuration not stated)
inactive: outcome [1] | activity, negative = inhibition [2, 13] 6.24% | activity, negative = inhibition [2, 14] -11.6% | Potency (3D7) | Potency (7G8) | Potency (AA1029) | Potency (AS120) | Potency (ATS189) | Potency (ATS95)

CC(C)(C)CC(C)(C)c1ccc(OCCOCC[N+](C)(C)Cc2ccccc2)cc1
inactive: outcome [1]
active: Potency ([2]; parasite line A) 3.55 µM | Potency ([2]; parasite line B) 5.01 µM | Potency (3D7) 1.78 µM | Potency (7G8) 1.58 µM | Potency (AA1029) 4.47 µM | Potency (AS120) 5.01 µM | Potency (ATS189) 7.08 µM | Potency (ATS95) 3.98 µM

Nc1nc2ncc(CNc3ccc(C(=O)N[C@@H](CCC(=O)O)C(=O)O)cc3)nc2c(=O)[nH]1
inactive: outcome [3] | outcome [4] | outcome [5] | outcome [7] | max response [8] -4.69% | outcome [9] | outcome [10] | outcome [11]
active: Potency [6] 3.55 µM

O=c1[nH]c(=O)n([C@H]2C[C@H](O)[C@@H](CO)O2)cc1C(F)(F)F
-0.928: Z-AUC [12, 15]
-0.403: Z-AUC ([12]; measured here: PEO4 Z-AUC)
inactive: Z-AUC [12] -0.642

COc1cccc2c1C(=O)c1c(O)c3c(c(O)c1C2=O)C[C@@](O)(C(=O)CO)C[C@@H]3O[C@H]1C[C@H](N)[C@H](O)[C@H](C)O1
-0.971: Z-AUC [12, 15]
-0.369: Z-AUC ([12]; measured here: PEO4 Z-AUC)
inactive: Z-AUC [12] -0.906

CN1[C@@H]2CC[C@H]1CC(OC(=O)c1c[nH]c3ccccc13)C2 (some centres not stated)
inactive: outcome [1]

O=C(Nc1ccc(Cl)c(Cl)c1)C1CC1
inactive: activity, negative = inhibition [2, 13] -11.1% | activity, negative = inhibition [2, 14] -1.73% | Potency (3D7) | Potency (7G8) | Potency (AA1029) | Potency (AS120) | Potency (ATS189) | Potency (ATS95)

CC(=O)OCC(=O)[C@@]12OC(C)(C)O[C@@H]1C[C@H]1[C@@H]3C[C@H](F)C4=CC(=O)C=C[C@]4(C)[C@@]3(F)[C@@H](O)C[C@@]12C
-0.783: Z-AUC ([12]; measured here: PEO4 Z-AUC)
0.136: Z-AUC [12, 15]
inactive: Z-AUC [12] -0.667

Nc1ccc(C(=O)Nc2ccccc2N)cc1
inactive: activity, negative = inhibition [2, 13] -0.627% | activity, negative = inhibition [2, 14] 14.4% | Potency (3D7) | Potency (7G8) | Potency (AA1029) | Potency (AS120) | Potency (ATS189) | Potency (ATS95)

C[C@]12CC[C@@H]3c4ccc(O)cc4CC[C@H]3[C@@H]1CC[C@@H]2O
0.0962: Z-AUC [12, 15]
inactive: Z-AUC [12] 0.573 | activity, negative = inhibition [2, 13] 14.2% | activity, negative = inhibition [2, 14] 10.8% | Potency (3D7) | Potency (7G8) | Potency (AA1029) | Potency (AS120) | Potency (ATS189) | Potency (ATS95)
0.419: Z-AUC ([12]; measured here: PEO4 Z-AUC)

CC(=O)Oc1ccc(C(c2ccc(OC(C)=O)cc2)c2ccccn2)cc1
inactive: activity, negative = inhibition [2, 13] 0.325% | activity, negative = inhibition [2, 14] 3.02% | Potency (3D7) | Potency (7G8) | Potency (AA1029) | Potency (AS120) | Potency (ATS189) | Potency (ATS95)

Clc1ccc2c(c1)CCc1cccnc1C2=C1CCNCC1
inactive: activity, negative = inhibition [2, 13] -8.94% | activity, negative = inhibition [2, 14] -21.2%

CCC(=O)c1c(O)cc(O)cc1O
inactive: activity, negative = inhibition [2, 13] -1.33% | activity, negative = inhibition [2, 14] 0.647% | Potency (3D7) | Potency (7G8) | Potency (AA1029) | Potency (AS120) | Potency (ATS189) | Potency (ATS95)

CC(Cc1cccc(C(F)(F)F)c1)NCCOC(=O)c1ccccc1 (configuration not stated)
active: Potency (7G8) 8.91 µM
inactive: activity, negative = inhibition [2, 13] 15.8% | activity, negative = inhibition [2, 14] 6.99% | Potency (3D7) | Potency (AA1029) | Potency (AS120) | Potency (ATS189) | Potency (ATS95)

CC(=O)N(O)CCCCCNC(=O)CCC(=O)N(O)CCCCCNC(=O)CCC(=O)N(O)CCCCCN
-0.683: Z-AUC ([12]; measured here: PEO4 Z-AUC)
inactive: Z-AUC [12] -0.069 | activity, negative = inhibition [2, 16] 5.32% | activity, negative = inhibition [2, 17] 1.3% | Potency (3D7) | Potency (7G8) | Potency (AA1029) | Potency (AS120) | Potency (ATS189) | Potency (ATS95)
-0.402: Z-AUC [12, 15]

Nc1cc(Cl)c(NC2=NCCN2)c(Cl)c1
inactive: activity, negative = inhibition [2, 13] 18.9% | activity, negative = inhibition [2, 14] 15.3% | Potency (3D7) | Potency (7G8) | Potency (AA1029) | Potency (AS120) | Potency (ATS189) | Potency (ATS95)

COc1c(C)c2c(c(O)c1C/C=C(\C)CCC(=O)O)C(=O)OC2
inactive: Z-AUC [12] -0.522
active: Potency ([2]; parasite line A) 3.16 µM | Potency ([2]; parasite line B) 3.55 µM | Potency (3D7) 3.55 µM | Potency (7G8) 2.51 µM | Potency (AA1029) 2.51 µM | Potency (AS120) 3.16 µM | Potency (ATS189) 2.51 µM | Potency (ATS95) 3.16 µM
-0.309: Z-AUC ([12]; measured here: PEO4 Z-AUC)
-0.0213: Z-AUC [12, 15]

Oc1c(Cl)cc(Cl)cc1Sc1cc(Cl)cc(Cl)c1O
inactive: activity, negative = inhibition [2, 13] -0.752% | activity, negative = inhibition [2, 14] -1.75% | Potency (3D7) | Potency (7G8) | Potency (AA1029) | Potency (AS120) | Potency (ATS189) | Potency (ATS95)

COc1cccc2c1C(=O)c1c(O)c3c(c(O)c1C2=O)C[C@@](O)(C(C)=O)C[C@@H]3O[C@H]1C[C@H](N)[C@H](O)[C@H](C)O1
active: Potency [12] 0.174 µM | Potency ([2]; parasite line A) 3.55 µM | Potency ([2]; parasite line B) 7.08 µM | Potency (3D7) 2 µM | Potency (7G8) 1.26 µM | Potency (AA1029) 4.47 µM | Potency (AS120) 3.98 µM | Potency (ATS189) 8.91 µM | Potency (ATS95) 4.47 µM
-2.06: Z-AUC ([12]; measured here: PEO4 Z-AUC)
-2.1: Z-AUC [12, 15]

C[C@H](O)C(=O)Nc1c(I)c(C(=O)NC(CO)CO)c(I)c(C(=O)NC(CO)CO)c1I
inactive: activity, negative = inhibition [2, 16] -8.8% | activity, negative = inhibition [2, 17] 10.5% | Potency (3D7) | Potency (7G8) | Potency (AA1029) | Potency (AS120) | Potency (ATS189) | Potency (ATS95)
